Results on 23 compounds are retold here after PubChem BioAssay.

The structures appear in SMILES notation. The source made the active and inactive calls. No rule for the calls is given here.

The target of the assay is Pantothenate synthetase (Mycobacterium tuberculosis (strain ATCC 25618 / H37Rv)) (UniProt P9WIL5). In words: Recombinant Mtb pantothenate synthetase (PanC) inhibitors, coupled enzyme, confirmatory (AID 375).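 Also: 0% = full reaction with vehicle and 100% = no enzyme background.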 The conditions noted are these: coupled enzyme assay; at 10 µM, hits give high values.
Pantothenate synthetase (Mycobacterium tuberculosis (strain ATCC 25618 / H37Rv)), sequence (P9WIL5 whole entry, looked up): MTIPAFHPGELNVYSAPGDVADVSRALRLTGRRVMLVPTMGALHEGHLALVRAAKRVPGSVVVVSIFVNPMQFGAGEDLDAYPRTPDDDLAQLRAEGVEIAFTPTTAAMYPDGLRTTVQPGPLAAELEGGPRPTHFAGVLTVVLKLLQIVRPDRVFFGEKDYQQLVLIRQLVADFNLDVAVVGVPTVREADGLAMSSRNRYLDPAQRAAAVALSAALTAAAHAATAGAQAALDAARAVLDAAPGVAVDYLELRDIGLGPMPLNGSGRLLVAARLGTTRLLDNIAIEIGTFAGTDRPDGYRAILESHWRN
Regarding `CN(C)Cc1cn(CCC(=O)O)c2ccccc12`, the inhibition (commonly the share of the control response that was lost under treatment) is 1% (inactive). With `COC(=O)Cc1c(C)nc2nc(-c3ccccc3)[nH]n2c1=O` the figure was 0% (inactive); with `CN1CCN(c2nc3c(c(=O)n(C)c(=O)n3C)n2Cc2cccc3ccccc23)CC1`, 0% (inactive). With `CC(=O)N1CCc2cc(S(=O)(=O)CCC(=O)N3CCN(C(=O)c4ccco4)CC3)ccc21` the figure was 6% (inactive). Then `Cn1c(Cl)cnc1C1CC(=O)c2cc(Cl)ccc2O1` (stereo not drawn), with 7% (inactive); and `CCOC(=O)C(NC(C)=O)(Nc1ccc(S(=O)(=O)Nc2nccs2)cc1)C(F)(F)F` (stereo not drawn), with 3% (inactive); and `COc1ccc2c(CC(=O)Nc3ccc(OC)c(NS(=O)(=O)c4ccc(F)cc4)c3)coc2c1`, with 1% (inactive). `COC(=O)[C@H](C)NC(=O)NCc1ccc(F)cc1`: the inhibition is 1% (inactive). With `O=C(C1CCCN(S(=O)(=O)c2cnc[nH]2)C1)N1CCN(c2ccc(Cl)cc2)CC1` (stereo not drawn) the figure was 0% (inactive). As for `CCOc1ccc(CCN2C(=O)C3C4C=CC(C4)C3C2=O)cc1OCC` (stereo not drawn), the inhibition was 3% (inactive).

Turning to `Cc1ccc(S(=O)(=O)N(C)CC(=O)NC2CC(C)(C)NC(C)(C)C2)cc1`, the inhibition is 0% (inactive). Then `Cc1ccccc1-c1nc(CS(=O)(=O)CC(=O)NCc2ccccc2)c(C)o1`, with 0% (inactive); and `Cc1ccc(OCC(O)Cn2c(NCCc3ccccc3)nc3c2c(=O)[nH]c(=O)n3C)cc1` (stereo not drawn), with 0% (inactive); and `Cc1ccc(CCNC(=O)CC2Oc3ccc(C)cc3NC2=O)cc1` (stereo not drawn), with 0% (inactive).

With `CCOC(=O)N1CCN(C(=O)c2ccc3c(=O)n(Cc4ccc(OC)cc4)c(=S)[nH]c3c2)CC1`, the inhibition was 4% (inactive).

As to `CC(C)NC(=O)NC(=O)COc1cccc2c1OC(C)(C)C2`, the inhibition was 0% (inactive). With `CC1(C)NC(=O)N(CC(O)COc2ccc(-c3ccccc3)cc2)C1=O` (stereo not drawn) the figure was 0% (inactive). As to `O=C(Nc1ncc(Cc2ccccc2)s1)C1CCCO1` (stereo not drawn), the inhibition is 5% (inactive). With `O=c1oc2ccccc2c2nccnc12` the figure was 0% (inactive); with `Cc1nn(-c2nc3ccccc3[nH]2)c(N)c1-c1ccccc1`, 8% (inactive); with `CCOc1ccccc1-n1nnnc1SCC(=O)Nc1cc2oc3ccccc3c2cc1OC`, 0% (inactive). With `O=C(CC(=O)c1cc(Cl)ccc1O)c1ccccc1` the figure was 0% (inactive); with `O=C(CN(Cc1cccs1)C(=O)CNS(=O)(=O)c1ccccc1)NCc1ccco1`, 3% (inactive).
